The nature of test [1]: qHTS assay to identify small molecule antagonists of the androgen receptor (AR) signaling pathway using the MDA cell line in the presence of 0.5 nM R1881 - cell viability counter screen (AID 1259242). Note: nearly all actives have a fitted effect of over 45% in size. Note: potency is the fitted concentration of half-maximal effect. Summed up: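 Cells seeded at 3,000/well and allowed 5 hr at 37C, 0% CO2 before compound transfer and R1881 (0.5 nM final) addition; 16 hr later, live-cell protease fluorescence indicated cytotoxicity.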

Test [2] addresses Androgen receptor (Homo sapiens) (UniProt P10275). As to the kind of experiment: qHTS assay to identify small molecule antagonists of the androgen receptor (AR) signaling pathway using the MDA cell line in the presence of 0.5 nM R1881 (AID 1259243). Note: nearly all actives have a fitted effect of over 50% in size. Note: potency is the fitted concentration of half-maximal effect. Summed up:
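Luminescence from an AR/GR-responsive MMTV-luciferase construct in MDA-kb2 breast carcinoma cells, read 30 min after ONE-Glo, following 16 hr co-treatment with compounds and 0.5 nM R1881.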

The target in test [3] is Estrogen receptor (Homo sapiens) (UniProt P03372). As to the kind of experiment: qHTS assay to identify small molecule antagonists of the estrogen receptor alpha (ER-alpha) signaling pathway using the BG1 cell line in the presence of 0.1 nM 17-beta-estradiol (AID 1259244). Note: nearly all actives have a fitted effect of over 50% in size. Note: potency is the fitted concentration of half-maximal effect. Summed up: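 Luciferase signal from VM7Luc4E2 ERE-reporter cells, co-dosed with test compound and 0.1 nM final 17beta-estradiol for 22 h, read with ONE-Glo.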
A general note: qHTS replaces the single test concentration by a dilution series.

Test [4] is described as follows: qHTS assay to identify small molecule phospholipidosis (PLD) inducers (AID 1259344; active = well fitted curve in the direction sought with a large enough effect; an effect the other way counts as inactive or inconclusive; note: % is set by controls: 0 for no effect and ±100 for the full control effect). Summed up: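 Read-out is LipidTOX Red fluorescence (ex 595/em 615) imaged in HepG2 cells after 24 h compound exposure at 37 C, with Hoechst nuclear counterstain (ex 352/em 461) allowing per-cell normalisation.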
Test [5] can be described thus: qHTS assay to identify small molecule HDAC inhibitors (AID 1259364). Note: potency is the fitted concentration of half-maximal effect.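 Note: wild-type HCT-116 cells with endogenous class I/II HDAC activity; nearly all actives have a fitted effect of over 45% in size.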 In short, it runs like this: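 HCT-116 wt cells, 1,500/well, overnight attach. Compounds (DMSO) 2 h, 37 °C. HDAC-Glo I/II, 30 min RT. Luminescence.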
Test [6] in a line: qHTS assay to identify small molecule HDAC inhibitors - cell viability counter screen (AID 1259365). For activity change, negative = cytotoxicity: series mostly up to about 92 µM; % is set by controls: 0 for no effect and ±100 for the full control effect. Note: nearly all actives have a fitted effect of over 50% in size. Note: potency is the fitted concentration of half-maximal effect. Summed up:
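Following a 2hr exposure of overnight-plated wild-type HCT-116 cells to DMSO-delivered compounds, CellTiter-Glo was added and luminescence recorded after 30min at room temperature.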

Test [7] is described as follows: qHTS assay to identify small molecule agonists of the sonic hedgehog signaling (Shh) pathway - cell viability counter screen (AID 1259366). Note: nearly all actives have a fitted effect of over 50% in size. Note: potency is the fitted concentration of half-maximal effect. In short, it runs like this:
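After a 4hr attachment at 37C, NIH/3T3 cells bearing an integrated Gli1-driven luciferase reporter were dosed with compounds. Treatment lasted 24hr, with the final hour including CellTiter-Fluor for a fluorescence viability measurement.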

Test [8] can be described thus: qHTS assay to identify small molecule antagonists of the sonic hedgehog signaling (Shh) pathway - cell viability counter screen (AID 1259367). Note: nearly all actives have a fitted effect of over 55% in size. Note: potency is the fitted concentration of half-maximal effect. Summed up:
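Fluorescence read-out (CellTiter-Fluor, 1 hr at 37C) taken after 23 hr compound treatment of 3T3 Gli1-Luc cells stimulated with conditioned medium. Cells were seeded at 2,000 per well and pre-incubated 4 hr.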

Test [9] can be described thus: qHTS assay to identify small molecule agonists of the sonic hedgehog signaling (Shh) pathway (AID 1259368; calls by dose curve; note: nearly all actives have a fitted effect of over 15% in size; note: potency is the fitted concentration of half-maximal effect). Summed up: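 Following a 24 hr incubation with DMSO-dissolved compounds at 37 C, 5% CO2, Gli1-Luc NIH/3T3-derived cells received luciferase reagent for 30 min at room temperature prior to luminescence measurement.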
Test [10] is described as follows: qHTS assay to identify small molecule antagonists of the sonic hedgehog signaling (Shh) pathway (AID 1259369; calls by dose curve; note: nearly all actives have a fitted effect of over 45% in size; note: potency is the fitted concentration of half-maximal effect). Summed up: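 Read-out is luminescence from a firefly luciferase gene controlled by the Gli1 response element, in 3T3Gli1-Luc cells pre-incubated 4hr then exposed to compounds and conditioned medium for 24hr.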
Test [11] is described as follows: qHTS assay to identify small molecule agonists of the androgen receptor (AR) signaling pathway in the presence of an antagonist - cell viability counter screen (AID 1259379). Note: nearly all actives have a fitted effect of over 25% in size. Note: potency is the fitted concentration of half-maximal effect. Summed up:
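Each compound was tested at 15 concentrations on MDA-kb2 cells in the presence of 3.0uM nilutamide. Viability was measured by CellTiter-Fluor fluorescence after a 16 hr incubation at 37C in a CO2-free atmosphere.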

Test [12] is described as follows: qHTS assay to identify small molecule agonists of the estrogen receptor beta (ER-beta) signaling pathway - cell viability counter screen (AID 1259380). Note: nearly all actives have a fitted effect of over 30% in size. Note: potency is the fitted concentration of half-maximal effect. Summed up: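 Compounds dissolved in DMSO were pin-transferred onto ER-beta-UAS-bla HEK293T cells that had settled 6 hr, and exposure ran 16 hr at 37C. Following the reporter read, CellTiter-Glo luminescence after 30 min at room temperature indicated cytotoxicity.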

The target in test [13] is Androgen receptor (Homo sapiens) (UniProt P10275). Nature of the test: qHTS assay to identify small molecule agonists of the androgen receptor (AR) signaling pathway in the presence of an antagonist (AID 1259381; calls by dose curve; note: % is set by controls: 0 for no effect and ±100 for the full control effect; nearly all actives have a fitted effect of over 15% in size). In short, it runs like this: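 Plated MDA-kb2 cells (3,000/well) were pre-incubated 5hr, given nilutamide (3.0uM final) or buffer, then dosed with compounds in DMSO at 15 concentrations. Luciferase activity was quantified by luminescence after 16hr at 37C.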

For test [14], the target named is Estrogen receptor (Homo sapiens) (UniProt P03372). As to the kind of experiment: qHTS assay to identify small molecule agonists of the estrogen receptor alpha (ER-alpha) signaling pathway in the presence of an antagonist (AID 1259383; calls by dose curve; note: top concentration of the series differs between compounds; % is set by controls: 0 for no effect and ±100 for the full control effect; nearly all actives have a fitted effect of over 15% in size). In short, it runs like this: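 Luminescent ERE-luciferase reporter, VM7Luc4E2 cells (endogenous ER-alpha); 10.0nM ICI-182,780 final; 15-point compound titration; 22hr at 37C; ONE-Glo, 30min RT.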

Test [15] can be described thus: qHTS assay to identify small molecule agonists or antagonists of the thyroid stimulating hormone receptor (TSHR) signaling pathway - wild type cell line counter screen (AID 1259384; calls by dose curve; note: % is set by controls: 0 for no effect and ±100 for the full control effect). Summed up: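 Wild-type Hek293 cells, 800/well, 18 h at 37C, then compound with Ro20-1724 for 30 min RT. cAMP by HTRF (cAMP-d2/anti-cAMP cryptate), 1 h RT, fluorescence read. 15 concentrations, triplicates.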

In test [16] the target is Thyrotropin receptor (Homo sapiens) (UniProt P16473). Nature of the test: qHTS assay to identify small molecule antagonists of the thyroid stimulating hormone receptor (TSHR) signaling pathway (AID 1259385; calls by dose curve; note: nearly all actives have a fitted effect of over 20% in size; note: potency is the fitted concentration of half-maximal effect). In short, it runs like this: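 TSHR-HEK293 cells (800/well) plated 18 h, then compounds with Ro20-1724 and TSH at 1.5 ng/mL final, 30 min at room temperature. cAMP quantified by HTRF (cAMP-d2/anti-cAMP-cryptate, 1 h); 15 concentrations in triplicate.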

Test [17] in a line: qHTS assay to identify small molecule agonists of the estrogen receptor alpha (ER-alpha) signaling pathway in the presence of an antagonist - cell viability counter screen (AID 1259386).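 Note: cells exposed to compounds for 22 h at 37 °C before the viability read; nearly all actives have a fitted effect of over 30% in size.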 Note: potency is the fitted concentration of half-maximal effect. In short, it runs like this: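 Using estrogen-depleted VM7Luc4E2 cells, the 15-concentration compound series was applied together with 10.0nM ICI-182,780 and incubated 22hr at 37C/5% CO2. Cell viability was then scored by CellTiter-Fluor.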

Test [18] can be described thus: qHTS assay to identify small molecule antagonists of the estrogen receptor beta (ER-beta) signaling pathway - cell viability counter screen (AID 1259382). Note: nearly all actives have a fitted effect of over 55% in size. Note: potency is the fitted concentration of half-maximal effect. Summed up:
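CellTiter-Glo ATP luminescence measured after the LiveBLAzer read in the same wells; ER-beta-UAS-bla HEK293T cells, 16 hr compound treatment with 1nM 17-beta-estradiol agonist at 37C, 5% CO2.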

Test [19] addresses Estrogen receptor beta (Homo sapiens) (UniProt Q92731). As to the kind of experiment: qHTS assay to identify small molecule agonists of the estrogen receptor beta (ER-beta) signaling pathway (AID 1259377; active = well fitted activation curve with a large enough effect in the signal ratio in the repeat runs, not every such curve was filed as active; the % refers to the signal ratio; note: % is set by controls: 0 for no effect and ±100 for the full control effect). Summed up:
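In HEK293T cells bearing a UAS-beta-lactamase reporter under ER-beta control, DMSO-delivered compounds were incubated for 16 hr at 37C. Activity was detected as fluorescence 2 hours after LiveBLAzer B/G FRET substrate addition.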

Test [20] has the same target. Nature of the test: qHTS assay to identify small molecule antagonists of the estrogen receptor beta (ER-beta) signaling pathway (AID 1259378; active = well fitted inhibition curve with a large enough effect in the signal ratio in the repeat runs, not every such curve was filed as active; the % refers to the signal ratio; note: potency is the fitted concentration of half-maximal effect). Summed up:
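ER-beta-UAS-bla HEK293T cells in 2% charcoal-stripped FBS medium treated with compound plus 1nM final 17-beta-estradiol for 16 hr at 37C. Beta-lactamase reporter read by FRET substrate fluorescence after 2 hours at room temperature.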

Values without a mark were called inactive. Results filed as inconclusive are left out. The source made the active and inactive calls. Unless noted, calls come from the whole dose curve; as a rule, active = well fitted curve in the direction sought with a large enough effect in the repeat runs; inconclusive = weak or mixed curves; inactive = no such curve, though single readings can be large; an effect the other way counts as inactive or inconclusive.

Sequence of Estrogen receptor (Homo sapiens) (P03372 whole entry, looked up): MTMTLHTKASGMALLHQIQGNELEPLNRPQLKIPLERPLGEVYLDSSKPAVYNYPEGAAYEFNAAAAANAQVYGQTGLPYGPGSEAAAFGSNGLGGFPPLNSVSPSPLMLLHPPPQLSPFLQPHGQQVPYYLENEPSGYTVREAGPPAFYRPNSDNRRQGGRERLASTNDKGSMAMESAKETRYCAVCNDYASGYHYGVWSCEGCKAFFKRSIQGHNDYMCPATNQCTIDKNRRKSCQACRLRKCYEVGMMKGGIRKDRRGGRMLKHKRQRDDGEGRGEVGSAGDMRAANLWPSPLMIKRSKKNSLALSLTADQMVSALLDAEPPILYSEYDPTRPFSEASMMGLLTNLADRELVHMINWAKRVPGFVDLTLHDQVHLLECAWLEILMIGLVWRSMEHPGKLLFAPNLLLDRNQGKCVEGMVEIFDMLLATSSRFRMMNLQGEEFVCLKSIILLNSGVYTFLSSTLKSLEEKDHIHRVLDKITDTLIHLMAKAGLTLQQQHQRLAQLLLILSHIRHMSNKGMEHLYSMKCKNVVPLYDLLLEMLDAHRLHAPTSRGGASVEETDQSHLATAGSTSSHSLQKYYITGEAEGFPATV
Sequence of Thyrotropin receptor (Homo sapiens) (P16473 whole entry, looked up): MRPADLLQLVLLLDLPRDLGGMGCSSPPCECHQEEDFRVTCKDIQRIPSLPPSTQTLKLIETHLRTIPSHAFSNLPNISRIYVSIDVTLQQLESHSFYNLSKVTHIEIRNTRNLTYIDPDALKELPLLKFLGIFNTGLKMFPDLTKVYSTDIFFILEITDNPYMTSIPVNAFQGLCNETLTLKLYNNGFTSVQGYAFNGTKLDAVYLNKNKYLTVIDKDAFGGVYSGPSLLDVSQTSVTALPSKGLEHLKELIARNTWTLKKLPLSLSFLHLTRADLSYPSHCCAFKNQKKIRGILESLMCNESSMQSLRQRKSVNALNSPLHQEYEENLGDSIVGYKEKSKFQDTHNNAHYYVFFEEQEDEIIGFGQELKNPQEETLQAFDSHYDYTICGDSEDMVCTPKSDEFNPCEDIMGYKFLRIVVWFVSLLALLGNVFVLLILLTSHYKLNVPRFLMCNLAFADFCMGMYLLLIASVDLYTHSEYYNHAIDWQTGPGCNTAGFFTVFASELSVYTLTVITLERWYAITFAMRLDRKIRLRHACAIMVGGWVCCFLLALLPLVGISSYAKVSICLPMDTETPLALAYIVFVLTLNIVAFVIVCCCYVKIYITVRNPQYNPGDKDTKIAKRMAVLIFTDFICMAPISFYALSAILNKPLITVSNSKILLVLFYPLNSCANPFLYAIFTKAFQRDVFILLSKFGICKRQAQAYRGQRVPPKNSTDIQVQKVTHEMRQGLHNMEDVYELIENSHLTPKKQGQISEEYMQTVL
Sequence of Estrogen receptor beta (Homo sapiens) (Q92731 whole entry, looked up): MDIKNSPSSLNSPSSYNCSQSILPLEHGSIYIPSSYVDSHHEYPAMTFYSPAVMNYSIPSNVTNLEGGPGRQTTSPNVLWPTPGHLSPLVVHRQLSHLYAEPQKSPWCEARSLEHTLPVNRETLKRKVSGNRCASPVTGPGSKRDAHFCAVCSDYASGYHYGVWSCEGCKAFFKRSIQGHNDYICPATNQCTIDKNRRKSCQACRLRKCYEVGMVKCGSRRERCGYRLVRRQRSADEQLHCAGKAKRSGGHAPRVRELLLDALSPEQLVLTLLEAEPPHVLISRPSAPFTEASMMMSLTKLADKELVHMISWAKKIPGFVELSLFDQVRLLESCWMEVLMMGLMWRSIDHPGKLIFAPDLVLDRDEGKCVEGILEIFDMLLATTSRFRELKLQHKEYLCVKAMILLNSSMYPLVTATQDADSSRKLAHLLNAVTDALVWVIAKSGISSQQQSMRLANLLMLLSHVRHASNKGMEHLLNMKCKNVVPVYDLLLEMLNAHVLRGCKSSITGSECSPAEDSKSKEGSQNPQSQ
Sequence of Androgen receptor (Homo sapiens) (P10275 whole entry, looked up): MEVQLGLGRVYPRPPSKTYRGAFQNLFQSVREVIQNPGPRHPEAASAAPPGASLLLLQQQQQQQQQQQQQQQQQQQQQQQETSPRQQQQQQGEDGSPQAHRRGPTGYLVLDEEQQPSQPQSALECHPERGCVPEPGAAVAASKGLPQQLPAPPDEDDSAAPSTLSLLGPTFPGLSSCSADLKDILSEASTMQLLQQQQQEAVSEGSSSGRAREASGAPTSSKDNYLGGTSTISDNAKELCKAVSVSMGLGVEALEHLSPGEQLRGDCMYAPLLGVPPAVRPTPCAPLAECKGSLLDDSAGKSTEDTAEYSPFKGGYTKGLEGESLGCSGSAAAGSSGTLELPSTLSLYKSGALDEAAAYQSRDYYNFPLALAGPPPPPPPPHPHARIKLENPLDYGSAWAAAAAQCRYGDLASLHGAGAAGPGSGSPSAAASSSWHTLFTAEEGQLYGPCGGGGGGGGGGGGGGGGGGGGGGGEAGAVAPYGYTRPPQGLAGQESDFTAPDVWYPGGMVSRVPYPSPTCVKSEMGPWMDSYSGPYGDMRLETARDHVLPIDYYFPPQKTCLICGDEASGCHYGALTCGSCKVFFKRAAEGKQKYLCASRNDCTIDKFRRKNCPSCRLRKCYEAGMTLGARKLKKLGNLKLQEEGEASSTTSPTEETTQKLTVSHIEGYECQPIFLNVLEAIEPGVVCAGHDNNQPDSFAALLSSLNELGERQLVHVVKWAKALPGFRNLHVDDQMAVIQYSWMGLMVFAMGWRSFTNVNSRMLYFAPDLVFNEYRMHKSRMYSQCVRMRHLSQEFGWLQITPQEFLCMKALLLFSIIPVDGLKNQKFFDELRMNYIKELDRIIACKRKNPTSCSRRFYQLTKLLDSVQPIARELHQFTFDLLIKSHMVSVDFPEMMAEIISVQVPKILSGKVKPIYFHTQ

`CCCCCCCCCCCCCCCC(=O)OC[C@H](O)[C@H]1OC(=O)C(O)=C1O`: the Potency entry in test [1], in test [2], in [3], in test [4], in test [5] and in [6] was “inactive” throughout. Also, the Potency entry in [7], in [8], in [9], in test [10], in test [11] and in [13] was “inactive” in each case. Also, the Potency entry in [14], in test [16] and in test [17] was “inactive” throughout. Also, the Potency in test [12] is 43.3 µM (active). Further, the molecule was called inactive in [15].
In the case of `COc1ccc(C(=O)/C(Br)=C\C(=O)O)cc1`, the Potency result in test [1], in test [3], in test [4], in test [5], in test [6] and in test [12] was “inactive” each time. In addition, the Potency result in [13] and in test [14] was “inactive” in each case. The values for the Potency in test [2], in [9] and in test [10] were 48.6 µM (active), 17.2 µM (active) and 3.86 µM (active), respectively.
In the case of `CCCC(=O)OC[C@@H](OC(=O)CCC)[C@@H](OC(=O)CCC)[C@H](Cn1c2nc(=O)[nH]c(=O)c-2nc2cc(C)c(C)cc21)OC(=O)CCC`, the Potency result in test [1], in test [4], in test [5], in [6], in test [11] and in test [13] was “inactive” throughout. In addition, the Potency entry in test [18], in [14] and in [16] was “inactive” each time. The Potency in test [2] was 16.8 µM (active); in [3] it was 26.6 µM (active); in test [10], 2.37 µM (active); in test [12], 16.8 µM (active). In addition, in test [15], the outcome was inactive.
As for `[Cl][Bi]([Cl])([c]1ccccc1)([c]1ccccc1)[c]1ccccc1`, the Potency in [1] was 27.1 µM (active); in test [2] it was 13.6 µM (active); in test [3] it was 4.83 µM (active); in test [7] it was 0.108 µM (active); in [8] it was 0.136 µM (active); in [11], 60.8 µM (active). Also, the Potency in test [12] and in [17] was 24.2 µM (active) in each case. Moreover, the Potency entry in [5], in [6], in [13], in [14] and in test [16] was “inactive” throughout.
As to `[O-][n+]1ccccc1SSc1cccc[n+]1[O-]`, the Potency in test [1] is 0.326 µM (active); in test [2], 0.291 µM (active); in test [3], 0.13 µM (active); in [5], 1.83 µM (active); in test [7], 0.13 µM (active); in test [8] it was 0.291 µM (active). Besides, the Potency in test [12] was 0.092 µM (active); in [18], 0.13 µM (active); in [17], 8.2 µM (active). Further, the Potency result in test [4] was “inactive”. Also, in test [6], the activity change, negative = cytotoxicity is 12.3% [at 19 µM]. Further, the activity change in [9] is -7.63% [at 18.9 µM, active compounds read high]. Also, the activation in test [13] is -7.58% [at 19 µM]; in [14], 3.22% [at 19 µM].
As to `CN(C)C(=O)C1(N2CCCCC2)CCN(CC[C@@]2(c3ccc(Cl)c(Cl)c3)CN(C(=O)c3ccccc3)CCO2)CC1`, the Potency is 50.9 µM (active) in test [1]; 28.6 µM (active) in test [2]; 57.1 µM (active) in test [3]; 16.1 µM (active) in test [7]; 50.9 µM (active) in test [8]; 16.1 µM (active) in [20]. In addition, the Potency is 57.1 µM (active) in test [11], 36 µM (active) in test [12], 64.1 µM (active) in test [16] and 57.1 µM (active) in test [17]. Further, the Potency entry in [5], in [6], in [9], in [19], in test [13] and in test [14] was “inactive” each time. Further, in test [15], the molecule was classed as inactive.
For the molecule `O=S1(=O)CC(Cl)(Cl)C(Cl)(Cl)C1`, the Potency is 21.7 µM (active) in [1]; 5.45 µM (active) in test [2]; 21.7 µM (active) in test [3]; 48.6 µM (active) in [6]; 1.37 µM (active) in test [7]; 2.17 µM (active) in [8]. The Potency in test [10] was 0.344 µM (active); in test [20] it was 4.86 µM (active); in test [11], 21.7 µM (active); in test [18] it was 9.69 µM (active); in test [16], 48.6 µM (active); in [17], 27.3 µM (active). Also, the Potency result in test [5], in [9], in [19], in [13] and in [14] was “inactive” each time. Besides, the outcome in test [15] was inactive.

These data come from PubChem BioAssay (Tox21).
